High-throughput results from PubChem.
Sampled rows, rich in hits. Any-hit rate of the full collection: about 2.6%.
HEK293 tox = qHTS of GLP-1 Receptor Inverse Agonists: Cytotox Screen. HEK293 cAMP-luciferase reporter cells, luminescence, 24 h. Potency, µM (series often up to 38.3 µM), for inactives: at the highest dose activity change, negative = inhibition, most hits filed as inhibitors. 410,000 compounds, 0.13% hits;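 also: loss of luciferase light is scored as toxicity; % is scaled to controls: 0 for no effect and ±100 for the full control effect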
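Step one: seed cells (200 cells/uL, DMEM with 10% Nu serum, 1% pen-strep). Step two: 12-hour incubation at 37 deg C. Step three: pin 23 nL compound, incubate 24 hr. Step four: add luciferase reagent, read luminescence 12 min later.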
GLP1R inv ag = qHTS of GLP-1 Receptor Inverse Agonists (Inhibition Mode); 410,000 compounds, 1.6% hits; HEK293 GLP-1R CRE-luciferase, luminescence, 24 h; GLP-1R form is constitutively active; Potency, µM (titrated, usually from 38.3 µM), without a hit: at the highest dose activity change, negative = inhibition, usual class: inhibitors; AID 624417, 2012; Glucagon-like peptide 1 receptor (Homo sapiens), P43220; also: % is scaled to controls: 0 for no effect and ±100 for the full control effect; nearly all actives have a fitted effect of over 55% in size
Target sequence (P43220 whole entry, looked up): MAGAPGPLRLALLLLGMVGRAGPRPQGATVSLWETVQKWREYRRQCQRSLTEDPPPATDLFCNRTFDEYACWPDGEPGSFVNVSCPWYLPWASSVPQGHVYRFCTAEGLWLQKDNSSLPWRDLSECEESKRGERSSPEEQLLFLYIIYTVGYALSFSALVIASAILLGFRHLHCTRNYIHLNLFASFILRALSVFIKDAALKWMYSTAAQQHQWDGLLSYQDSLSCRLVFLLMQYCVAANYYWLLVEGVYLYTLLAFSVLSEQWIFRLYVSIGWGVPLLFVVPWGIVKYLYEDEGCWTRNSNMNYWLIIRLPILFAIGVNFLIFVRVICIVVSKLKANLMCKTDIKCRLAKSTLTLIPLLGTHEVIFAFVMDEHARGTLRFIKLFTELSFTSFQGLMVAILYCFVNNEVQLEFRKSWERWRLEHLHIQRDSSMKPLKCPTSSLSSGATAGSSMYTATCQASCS
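Stable HEK293 clone (constitutively active GLP-1R + cAMP-response luciferase); 200 cells/uL plated, 12 h pre-culture, compound 24 hr, 37 deg C/5% CO2; detection reagent 12 min RT; luminescence.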
GLP1R ag = qHTS of GLP-1 Receptor Agonists | HEK293 GLP-1R CRE-luciferase, luminescence, 4-6 h; cells express a hypersensitive GLP-1R form | Potency, µM (series often up to 45.6 µM), for inactives: at the highest dose activation, usual class: activators | 380,000 compounds, 0.007% hits; also: % of control where 0% means no effect
BRCA1 expr up = qHTS Assay to Identify Small Molecule Activators of BRCA1 Expression; MCF7-BRCA1-FFLuc reporter, luminescence, 48 h; response scale: scaled: vehicle 0%, 10 µM genistein 100%; Potency, µM (highest dose often 46.1 µM), inactives show at the top dose activation, hits mostly activators; 380,000 compounds, 1.1% hits; also: nearly all actives have a fitted effect of over 80% in size
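MCF7 cells carrying a BRCA1-firefly luciferase reporter (2000 cells/well, phenol-red free MEM) were attached for 2 h at 37 °C, then given compounds for 48 h. Luminescence was read 15 min after luciferase reagent; activity normalized to genistein (10 microM) and DMSO.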
The depositor's hits bear a star; ? = inconclusive; / = no result shown; [ ] = dose if it differs, or a comment. Calls follow the shape of the dose curve; as a rule, active = well fitted curve in the direction sought with a large enough effect; inconclusive = small, poorly fitted or top-dose-only effect, or another doubt; inactive = no such curve, though single readings can be large; an effect the other way counts as inactive or inconclusive. Potency is read from the fitted curve at half-maximal effect.

SMILES	HEK293 tox	GLP1R inv ag	GLP1R ag	BRCA1 expr up
CCCC1=Nc2cc(C(=O)NCCOC)ccc2Sc2ccccc21	?	2.2µM*	/	/
O=C(Nc1cccc2c1CCCC2)c1cc([N+](=O)[O-])ccc1Cl	?	3.2µM*	-7%	-66%
Cc1ccc(/C=C2/SC(=S)N(CCCC(=O)Nc3ccc(O)cc3)C2=O)cc1	-27%	?	3%	-89%
COc1ccc(OCC(=O)Nc2nc3c(s2)CCCC3)cc1	-5%	?	17%	60%
O=C(NCc1cccs1)c1csc(COCCO)n1	10%	18%	-7%	17%
CC(=O)Nc1cnc(-c2cc(C)c(O)c(C)c2)cn1	-26%	15%	26%	8.9µM*
Cc1cccc(OCC(=O)NCc2ccccc2)c1	8%	-5%	4%	7%
OC(Cc1ccccc1Br)c1ncc(-c2cccc(C(F)(F)F)c2)[nH]1 (stereo not drawn)	-29%	10µM*	1%	-54%
CCOC(=O)c1oc2ccc(CNCCO)c(Cl)c2c1C	32%	0%	9%	11µM*
Cc1ccc(Oc2c(C(N)=O)cc([N+](=O)[O-])cc2[N+](=O)[O-])cc1	?	11µM*	-35%	-92%
Cc1c(NC(=O)C(C)(C)Oc2ccc(Cl)cc2)cccc1-c1nc2ccccc2o1	22%	11µM*	/	/
COc1ccc(C(=O)N2C=Cc3ccccc3C2C#N)cc1 (stereo not drawn)	-20%	?	-4%	1%
Cc1cccc(C)c1OCC(O)CN1CCc2ccccc2C1 (stereo not drawn)	1%	10µM*	2%	-20%
Cc1cccc(COCC(Cc2ccccc2)N2CCN(C(=O)c3ccc(Cl)c(Cl)c3)CCC2=O)c1 (stereo not drawn)	?	?	9%	-17%
CS(=O)(=O)N(CC(=O)NCCSCc1ccccc1)c1cc(C(F)(F)F)ccc1Cl	-13%	11µM*	/	/
COc1ccc2[nH]cc(CCNC(=S)NCCc3ccccc3)c2c1	?	8.9µM*	12%	-1%
CC(NCC(=O)NC(=O)NC1CCCC1)c1ccc(Cl)cc1Cl (stereo not drawn)	-7%	10µM*	8%	-23%
COC(=O)c1sc(-c2ccc(Cl)cc2)cc1N	-8%	3%	0%	4µM*
CC1CCCCN1C(=O)c1cc2ccccc2cc1O (stereo not drawn)	-13%	?	7%	0%
Cc1cccnc1NC(=O)NC(=O)c1ccc(C(C)(C)C)s1	-21%	0%	3%	6.3µM*
CCC(NC(=O)CN1CCN(C(=O)c2cccs2)CC1)c1ccc(C)cc1 (stereo not drawn)	-7%	6%	-1%	3%
CCOC(=O)C1CCN(c2nc3c(S(=O)(=O)c4ccccc4)nnn3c3ccsc23)CC1	-7%	20%	/	/
Cc1ccc(OCCCCCCN2CCNCC2)c(Br)c1	?	2.8µM*	-3%	?
COc1ccc(NC(=O)Nc2ccc(F)cc2F)cc1	1%	8%	11%	10µM*
O=C(Cc1ccccc1)Nc1cc2c(cc1Cl)OCCCO2	-15%	8%	7%	3.2µM*
SMILES	HEK293 tox	GLP1R inv ag	GLP1R ag	BRCA1 expr up
CS(=O)(=O)Nc1ccc(C2=NN(S(C)(=O)=O)C(c3ccc4c(c3)OCO4)C2)cc1 (stereo not drawn)	8%	11%	-2%	4.5µM*
Cc1ccccc1Cn1c(CN2CCC(C(=O)NCc3ccc(Cl)cc3)CC2)cc2ccccc21	6%	?	/	/
O=C(CSc1nc2ccccc2o1)Nc1nc2c(s1)CCCC2	-16%	2.5µM*	-8%	-61%
O=c1[nH][nH]c2c1[C@H](c1ccc(F)cc1)O[C@H](C1CCCCC1)C2	4%	2.8µM*	0%	6%
Cc1ccc(Nc2nc(COC(=O)COc3ccc(C=O)cc3)cs2)cc1	16%	-10%	4%	?
Cc1nn(C)c2ncc(C(=O)c3ccccc3O)cc12	0%	8%	21%	12%
COc1cccc(C(=O)Nc2ccc(F)c(F)c2F)c1	0%	-15%	2%	3.5µM*
CCCN[C@@H](C)C(=O)Nc1c(C)csc1C(=O)OC	/	/	-2%[19.8 µM]	/
Cc1ccc(/C=C/C(=O)Nc2ccc(N(C)C)cc2)o1	-34%	-15%	-8%	4µM*
O=C(c1ccccc1)C1OC1C(=O)c1ccccc1 (stereo not drawn)	-24%	?	-2%	-40%
Cc1ccc(-n2ncc3c(N(CC(C)C)CC(C)C)ncnc32)c(C)c1	1%	2.8µM*	/	/
CCCCCC(O)(c1ccccc1)C(CN1CCOCC1)c1ccccc1 (stereo not drawn)	-27%	10µM*	0%	-33%
c1ccc(-c2cc(-c3ccc(N4CCOCC4)cc3)nc3ccccc23)cc1	38%	8%	8%	18%
O=C(O)C=C1CCN(c2ncc(C(F)(F)F)cc2Cl)CC1	9%	14%	17%	11µM*
CCCCS/C(N)=N/N=C/c1ccccc1O	2.8µM*	?	25%	7.9µM*
O=C(Cn1nnc2ccccc21)Nc1ccc([N+](=O)[O-])cc1	-6%	1%	15%	11%
Cc1ccc(NC(=O)Nc2ccc3c(c2)CCC3)cc1C	-20%	3%	6%	33%
CC(C)OC(=O)CSc1nc2cc3c(cc2cc1C#N)OCO3	9%	0%	10%	4.5µM*
CCN1c2cc(C)ccc2-n2cccc2C12CCN(C(=O)Nc1cc(OC)c(OC)c(OC)c1)CC2	-6%	11µM*	/	/
CCCCN(Cc1ccccc1)c1ncnc2nc[nH]c12	-2%	?	9%	13µM*
COc1cccc(N/C=C/c2onc(C)c2[N+](=O)[O-])c1	7%	10%	-7%	4µM*
CC1(C)Cc2ccccc2C(N/N=C/c2ccc(Cl)cc2)=N1	-3%	?	1%	1%
Cc1ccc(OCC(=O)N2CCCC(CO)(CCOc3ccccc3)C2)cc1 (stereo not drawn)	-1%	?	4%	-37%
Cn1c(=O)oc2cc(S(=O)(=O)CCC(=O)NCc3ccc(Cl)cc3)ccc21	-6%	-7%	/	/
CCOC(=O)c1ccc(NC(=O)Nc2cccc(C)n2)cc1	-4%	13%	-9%	-3%
Cc1cc(C(=O)CSc2nc(N)cc(N)n2)c(C)n1C1CC1	12%	7%	10%	-18%
Cc1ccc(-n2ncc(C(=O)Nc3cc(Cl)cc(Cl)c3)c2C2CCNCC2)cc1C	-18%	?	24%	-91%
CCN(CC)c1nc(OCCNC(=O)Nc2ccccc2)nc(N(CC)CC)n1	?	5µM*	-2%	-57%
Cc1cc(C)c(NC(=O)Cc2ccc(-n3c(C)nc4cccnc43)cc2)c(C)c1	2%	-4%	/	/
